# Experimental data as given in ChEMBL document CHEMBL3988442, “University of Dundee, Small-Polar-MMV Screening Library” (2021).
# In all, about 48,000 compounds went through this assay and about 13,000 (27%) showed an effect of 50% or more. Some of the results follow.
# System: Wolbachia pipientis
# Assay: Anti-Wolbachia Cell-Based Screen
# Assay type: functional
# Set-up: scale not given: in the data most compounds retested in dose-response had high values
# Settings: 5 µM
row,Compound,Percent Effect
1,CC(C)C(NC(=O)Cc1ccccc1)C(=O)NCc1ccc(O)nc1 (stereo unspecified),106%
2,Cc1nnc(CN(C)CCCOc2cccc(Cl)c2)o1,-9.851%
3,CN1C[C@@H](C(=O)N2CCCOCC2)[C@@]2(CCc3ccccc3C(=O)N2)C1,-5.089%
4,O=C(c1ccc2ccccc2c1)C1CCCN(C(=O)Cn2cncn2)C1 (stereo unspecified),2.145%
5,Cc1ncsc1C(=O)NC1CCN(Cc2ccc(C#N)cc2)CC1,-12.71%
6,CC(C)c1ccc(C2(C(=O)NCCS(N)(=O)=O)CCC2)cc1,-17.74%
7,Cc1ccc2c(c1)OCCCC2NC1CCN(C)CC1 (stereo unspecified),11.04%
8,CC(C)C(c1cccnc1)N(C)C(=O)Cc1ccc(O)cc1 (stereo unspecified),-17.69%
9,CC(C)CNC(=O)c1ccc(NC(=O)NC2CC2)cc1Cl,-3.361%
10,O=C(O)C(F)(F)F.O=C(O)C(F)(F)F.O=C(O)c1c(-c2ccncc2)ncc2c1CCN(C1CCOC1)C2 (stereo unspecified),-10.9%
11,Cc1nc(N(C)C2CCCCC2)ncc1C(C)NC(=O)c1cscn1 (stereo unspecified),-3.92%
12,CCc1nc(C2CCCN2CC(=O)Nc2c(C)nn(C)c2C)no1 (stereo unspecified),-9.932%
13,COCC1(NC(=O)C(c2ccc(F)cc2)N(C)C)CCCC1 (stereo unspecified),-2.374%
14,CCC(C)NC(=O)c1ccc(-c2ccco2)[nH]c1=O (stereo unspecified),3.717%
15,CC(NC(=O)c1cnccn1)c1nnc2ccccn12 (stereo unspecified),-8.378%
16,O=C(O)C(F)(F)F.O=C(O)C(F)(F)F.O=C(c1cnccn1)N1CCCC2(CCN(Cc3cccnc3)C2)C1 (stereo unspecified),-9.392%
17,O=C1CC(NS(=O)(=O)c2ccc(Cl)cc2)CN1 (stereo unspecified),124.5%
18,Cc1cnc(C2CCCN(C(=O)c3c[nH]c(=O)[nH]c3=O)C2)s1 (stereo unspecified),107.7%
19,O=c1c(-c2ccnc(NC3CCCCC3)n2)cnc2sc(Cl)cn12,123.9%
20,Cc1ccc(NCc2ccc(C#N)cc2)c(CN(C)C)c1,-4.346%
21,COc1cccc(OC2CN(C(=O)Cn3nc4ccccc4n3)C2)c1,-0.01054%
22,CCc1ccc2nc(C)cc(C(=O)NC3CCCCNC3=O)c2c1 (stereo unspecified),-55.41%

row,Compound,Percent Effect
1,CN(Cc1cnn(C)c1)C(=O)NCc1nnc2n1CCC2,-11.71%
2,O=C(Nc1ccc(-c2ccco2)cc1)C1CCCN(Cc2ccon2)C1 (stereo unspecified),13.81%
3,COCC1CN(C(=O)COc2ccccc2C)Cc2ncn(C)c21.O=C(O)C(F)(F)F (stereo unspecified),-9.212%
4,c1nc(N2CCCC2)ncc1CN1CCCC(CN2CCCCC2)C1 (stereo unspecified),95.39%
5,COc1cccc(C(=O)N2CCN(C(=O)CCn3ccnc3)CC2)c1,-2.961%
6,OC1(CN2CCC(Cc3ncccn3)CC2)CCOCC1,87.8%
7,CCNC(=O)N1CCC(NC(=O)NCCc2ccc(C)cc2C)C1 (stereo unspecified),5.947%
8,CCn1cc(-c2c(C)c(C3CCOC(C)(C)C3)nc(N)c2C#N)cn1 (stereo unspecified),115.2%
9,COc1ccc2c(c1)CN(C)C(=O)CCN2CC(O)C(F)(F)F (stereo unspecified),104.6%
10,CC(=O)NCc1nnc2n1CCN(c1ncnc3c1CCC3)CC2,-4.362%
11,COc1ccc(-n2nnc(C(=O)NCC3CCCCC3)n2)cc1,-6.383%
12,COc1cccc(-c2noc(C3CCN(Cc4cccs4)C3)n2)c1.Cl (stereo unspecified),4.787%
13,NCC1Cn2nnc(-c3cccc(F)c3)c2CO1 (stereo unspecified),-2.933%
14,CC(C)(C)CC(=O)NS(=O)(=O)c1ccc(C#N)cc1C(F)(F)F,82.77%
15,OCCN(Cc1cccnc1)c1ncc(Br)cn1,-8.725%
16,O=C(c1ccc2c(c1)CCO2)N1CCN(c2ccc(Cl)cn2)CC1,6.232%
17,CN(C)CCNC(=O)c1ccc(OC2CCN(C(=O)CO)CC2)c(Cl)c1,12.3%
18,Cc1cnc(-c2nc(O)c3c(n2)CN(C(=O)C2CCCC2)CC3)cn1,133.6%
19,CNC(=O)c1ccc(-c2ccccc2)n1C,-8.126%
20,CCOCC1CN(S(=O)(=O)C2CC2)Cc2cnn(C)c21 (stereo unspecified),-2.389%
21,O=C1CC2(CCN(C(=O)c3ccccc3)C2)Nc2ccccc2N1 (stereo unspecified),106.1%
22,CC(C(=O)NC1CC1)S(=O)(=O)Cc1nc(Cc2ccccc2)no1 (stereo unspecified),-3.587%

row,Compound,Percent Effect
1,CCOc1cc(C(=O)N(C)C)ccc1NC(=O)C(C)c1ccsc1 (stereo unspecified),-4.912%
2,CC(C)N1CCc2c(C(=O)N3CCOCC3)nn(C)c2C1.O=C(O)C(F)(F)F,113.7%
3,Cc1nc(CN(C)C2CCN(Cc3sc(C)nc3C)C2)no1 (stereo unspecified),-5.233%
4,COc1ccc(NC(=O)NCC(C)N2CCc3ccccc32)cc1 (stereo unspecified),6.782%
5,CCCS(=O)(=O)CC(=O)Nc1ccsc1,-10.7%
6,Cn1cc(CN2CCC3(CC2)CN(c2cccnc2)C(=O)CO3)cn1,89.07%
7,CO[C@@H]1CCC[C@@H](N(C)C(=O)c2cc(F)ccc2F)[C@H]1O,130.1%
8,CN(Cc1cnccn1)C(=O)c1ccnc(OC2CCC2)c1,-12.54%
9,Cc1nc(CO[C@H]2CN(C(=O)c3cnoc3C)[C@@H]3COC[C@H]23)cs1.O=C(O)C(F)(F)F,-46.26%
10,O=C(NCC1CC1)C1=NOC2(CCN(Cc3ccsc3)C2)C1 (stereo unspecified),-10.07%
11,COCCn1cc(NCc2c[nH]nc2C(C)(C)C)cn1,0.5813%
12,Cc1ncc(CN2CCCC2c2ccc(C(=O)NCc3ccoc3)s2)s1 (stereo unspecified),9.292%
13,CC(C)N1CC(C(=O)NCCc2csc(-c3ccncc3)n2)CC1=O (stereo unspecified),2.271%
14,COCCC(=O)NCC1Cn2nnc(-c3cccc(F)c3)c2CO1 (stereo unspecified),-4.513%
15,CN(CCc1ccccc1)Cc1cc(C(=O)N2CCCC2(C)C)no1,-2.856%
16,O=C(C1CCCC1)N1CC[C@]2(O)CCN(Cc3ncccn3)C[C@@H]2C1,-5.051%
17,CC1c2ncc(CNC(=O)C3CC3)n2CCN1Cc1nccs1.O=C(O)C(F)(F)F (stereo unspecified),120.4%
18,CCOc1cccc(C2CC(=O)NCc3nc(N(C)C)sc32)c1 (stereo unspecified),5.085%
19,CC1COCCN1Cc1nc(-c2cccc(Br)c2)no1 (stereo unspecified),7.569%
20,COc1ncccc1C(=O)N1CCCC(c2cc(C)[nH]n2)C1 (stereo unspecified),-2.172%
21,Fc1ccc(-n2cccn2)c(CN2CCCCC2CCn2ccnc2)c1 (stereo unspecified),6.266%
22,CN1CCN(C(=O)CCc2ccccc2)Cc2cccnc21.O=C(O)C(F)(F)F,-4.699%

row,Compound,Percent Effect
1,CCOCC1CN(Cc2cnn(C)c2)Cc2nn(C)cc21.O=C(O)C(F)(F)F (stereo unspecified),-12.04%
2,CN(C)CC(=O)N1Cc2nc(C(=O)N3CCCN(C)CC3)oc2C1,106%
3,CN(Cc1nccs1)C1CCN(c2cccc(-c3cscn3)c2)CC1,-5.707%
4,CC(NC(=O)c1cc(Br)c2c(c1)OCCO2)C(N)=O (stereo unspecified),-7.344%
5,O=C(O)c1ccc(F)c(S(=O)(=O)Nc2c(F)cccc2-n2cccn2)c1,-5.743%
6,O=C(NCCN1CCOCC1)N1CCN(c2ccccc2)CC1,-9.765%
7,c1c[nH]c(CN2CCCC(Cc3ccc(NC4CCCC4)nn3)C2)n1 (stereo unspecified),81.53%
8,COCCNC(=O)c1nc2c(s1)CCCN2Cc1ccccc1,6.623%
9,Cc1cc(C(=O)NCc2ccc(N3CCCC(C(N)=O)C3)cc2)no1 (stereo unspecified),-5.438%
10,CCCc1cc(N2CCC(NCCc3ccc(O)cc3)CC2)nc(C)n1,19.96%
11,O=C(O)C(F)(F)F.O=C1CC2(CCN(CC3CC3)C2)CN1c1cccc(F)c1 (stereo unspecified),-1.195%
12,CN(CCc1nc2ccccc2c(=O)[nH]1)CCC(F)(F)F,-6.377%
13,CN1CCN(C(=O)c2nc3c(s2)CCCN3C(=O)C2CC2)CC1.O=C(O)C(F)(F)F,-2.349%
14,O=C(CN1CCCC(c2ccn[nH]2)C1)Nc1nc2c(s1)CCC2 (stereo unspecified),-12.59%
15,Cc1nnc2n1CCN(C(=O)c1cn(-c3ccccc3)nn1)C2,102.5%
16,Cc1nc2n(n1)CC(NCC(=O)NCCC1=CCCCC1)CC2 (stereo unspecified),18.92%
17,Cc1ccccc1N1CCN(C2CCCN(C(=O)CCC(C)C)C2)CC1 (stereo unspecified),-1.858%
18,Cc1occc1C(=O)N1C[C@@H](C(=O)N2CCCCO2)C[C@H]2OCC[C@H]21,-3.518%
19,CCS(=O)(=O)c1ccccc1N1CCC(NC(C)=O)CC1,-10.39%
20,CN1C(=O)CC(c2ccccc2)C12CCN(C(=O)c1ccc[nH]1)CC2 (stereo unspecified),-3.808%
21,O=C(CC1CC1)N1C[C@@H]2CCN(c3cccnc3)C[C@@H]2C1.O=C(O)C(F)(F)F,87.47%
22,O=C(NC[C@H]1OC[C@@H]2CN(Cc3ccco3)CC[C@@H]21)c1cccnc1.O=C(O)C(F)(F)F.O=C(O)C(F)(F)F,98.92%

row,Compound,Percent Effect
1,C[C@@H](CO)Nc1nccc(-c2cnc3sc(Cl)cn3c2=O)n1,101.5%
2,Cc1csc2c(C3CCCN(C(=O)Cn4cncn4)C3)nc(C)n12 (stereo unspecified),83.22%
3,CCc1c(C(=O)N2CCCC(N(C)C)C2)cnn1C(C)(C)C (stereo unspecified),105.9%
4,CCNc1ncc(C(=O)NC2CCSC2)cn1 (stereo unspecified),5.956%
5,Cc1c(C(=O)NCC2CCN(Cc3c[nH]cn3)C2)[nH]c2ccccc12 (stereo unspecified),1.148%
6,CNc1cncc(C2CCCN2C(=O)c2ccc3c(c2)CCC3)n1 (stereo unspecified),112.1%
7,CC(C)(C)NC(=O)C1CSCN1S(=O)(=O)c1cccc(F)c1 (stereo unspecified),1.077%
8,OC1(CN2CCCC2)CCCN(Cc2c[nH]c(CC3CCCC3)n2)C1 (stereo unspecified),-7.473%
9,O=C([C@H]1COC[C@H]2CN(CC3CC3)C[C@H]21)N1CCOCC1,21.74%
10,Cc1cc2cc(CNC3CCN(CC4CCOC4)CC3)oc2cc1C (stereo unspecified),-8.178%
11,O=C(O)C(F)(F)F.O=C(c1cc(C2CC2)on1)N1C[C@@H]2COC[C@]2(COc2cccnc2)C1,101.2%
12,COCc1cc(N2C[C@@H](C)[C@](O)(C3CC3)C2)ncn1,-1.024%
13,Cc1nccc(C(=O)N2CCOC(c3nc(C(C)C)n[nH]3)C2)n1 (stereo unspecified),122.6%
14,COCCCN(Cc1ccncc1)C(=O)CSc1ccc(F)cc1,-0.07203%
15,CN(Cc1csc2ccccc12)C(=O)NC1CCS(=O)(=O)C1 (stereo unspecified),-6.965%
16,O=C(Cn1nnc(-c2ccc(F)cc2)n1)N1CCOCC(O)C1 (stereo unspecified),-9.782%
17,Cc1ncc(C(=O)NCCOc2ccccc2F)c(C)n1,-10.65%
18,Cc1cc(C)n(-c2ccc(N3CCC(O)CC3)nc2)n1,-17.54%
